Data as given in the supplement of paper PMC11219838.
Unmarked numbers belong to inactive results.

Test system: Caenorhabditis elegans dauer (daf-2(e1370))
Assay: proportion of mobile C. elegans dauer larvae relative to DMSO control (fraction of DMSO control); higher = more viable, less nematicidal, active = 0.63 or less; extreme values may be limits of the assay
Details: 60 µM; 5 days; temperature: 20 °C
Procedure: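 DODA library (846 commercial 1,3,4- and 1,2,4-oxadiazole compounds plus commercial nematicide controls) screened at a single dose of 60 µM (0.6% DMSO) in 96-well plates, two biological replicates. Read-outs: C. elegans N2 L1 survival/reproduction score at day 6, 20 °C (0: 0-10 worms, 1: 11-20, 2: 21-50, 3: >50, 4: overgrown/starved). C. elegans daf-2 dauer, D. dipsaci and M. hapla J2 mobility at day 5, 20 °C, and P. penetrans mobility at day 5, 20 °C, each relative to DMSO controls. M. hapla egg hatching at day 12, 25 °C, relative to the mean of 8 DMSO wells on the same plate.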

SMILES | proportion of mobile C. elegans dauer larvae
Clc1cc(Br)ccc1OCc1nc(-c2cccnc2)no1 | 1
Clc1ccccc1-c1noc(-c2ccccc2Cl)n1 | 1
Cc1ccoc1-c1nnc(-c2ccco2)o1 | 1
CC1CC(C)CN(C(=O)CSc2nnc(-c3cccc(Cl)c3)o2)C1 (stereo not given) | 1
c1ccc2c(-c3nc(-c4ccncc4)no3)cccc2c1 | 1
CCOc1ccccc1-c1nnc(SCC(=O)Nc2nccs2)o1 | 1
COc1ccccc1NC(=O)c1ccccc1-c1nc(-c2ccc(Cl)cc2)no1 | 1
COc1ccc(CCC(=O)Nc2ccc(-c3noc(COc4ccccc4C)n3)cc2)cc1 | 1
CC(=O)Nc1ccc(NC(=O)c2ccccc2-c2nc(-c3ccccc3Cl)no2)cc1 | 1
Clc1ccc(CSc2nnc(-c3ccccc3)o2)c(Cl)c1 | 1
COc1ccccc1NC(=O)CSc1nnc(-c2ccc(Cl)cc2)o1 | 1
N#Cc1ccccc1CSc1nnc(-c2ccccc2)o1 | 1
CCOc1cc(-c2nc(-c3ccccc3OC)no2)cc(OCC)c1OCC | 1
c1ccc(COc2cccc(-c3nc(-c4cccnc4)no3)c2)cc1 | 1
Cc1ccc(CSc2nnc(-c3ccncc3)o2)cc1 | 1
CCN(C(=O)CSc1nnc(-c2ccncc2)o1)c1ccccc1 | 1
Ic1ccc(OCc2nc(-c3ccncc3)no2)cc1 | 1
COc1nc(C)ccc1-c1noc(-c2ccc(C(C)(C)C)cc2)n1 | 1
N#Cc1ccc(OCc2nc(-c3ccc(Br)o3)no2)cc1 | 1
COc1ccc(NC(=O)c2ccccc2-c2nc(-c3ccccc3C)no2)cc1 | 1

SMILES | proportion of mobile C. elegans dauer larvae
COc1nc(-c2ccccc2)ccc1-c1noc(-c2ccccc2C)n1 | 1
CCN(CC)C(=O)CSc1nnc(-c2cccc(Cl)c2)o1 | 1
Clc1ccccc1-c1nc(-c2ccc3c(c2)OCO3)no1 | 1
Cc1ccccc1OCc1nc(-c2ccc(F)cc2)no1 | 1
Cc1cccc(-c2noc(COc3ccc(Br)cc3)n2)c1 | 1
COc1ccc(Cl)cc1-c1noc(COc2ccccc2C)n1 | 1
Cc1ccc(OCc2nc(-c3ccccc3Cl)no2)c(C)c1 | 1
Cc1cc(OC(C)c2nc(-c3cccnc3)no2)ccc1Cl (stereo not given) | 1
COc1ccc(Cl)cc1-c1noc(-c2ccccc2)n1 | 1
Cc1ccc(-c2nnc(SCc3ccccc3)o2)cc1 | 0.371 (active)
Fc1cccc(-c2nc(-c3cccnc3)no2)c1 | 1
Fc1ccc(CSc2nnc(-c3ccccn3)o2)cc1 | 1
Cc1ccc(-c2nc(-c3cccnc3)no2)cc1Cl | 1
COc1ccccc1NC(=O)CSc1nnc(-c2cccc3ccccc23)o1 | 1
O=C(CSc1nnc(-c2ccco2)o1)Nc1cccc(Cl)c1Cl | 1
O=C(CSc1nnc(-c2ccccc2Cl)o1)NCc1ccco1 | 1
COc1ccc(-c2noc(-c3ccccc3Br)n2)cc1 | 1
Clc1ccc(-c2nc(-c3ccncc3)no2)c(Cl)c1 | 1
COc1cccc(-c2noc(COc3ccc(C)cc3)n2)c1 | 1
COc1ccc(-c2noc(CSc3nc4cc(C)ccc4[nH]3)n2)cc1 | 1
